The results in this text go back to PubChem BioAssay (NCATS).

Results filed as inconclusive are left out. Values without a mark were called inactive. Active and inactive are the calls of the source. Unless noted, calls follow the shape of the dose curve; as a rule, active = well fitted curve in the direction sought with a large enough effect; inconclusive = small, poorly fitted or top-dose-only effect, or another doubt; inactive = no such curve, though single readings can be large; an effect the other way counts as inactive or inconclusive.

A short description of assay [1]: qHTS to identify inhibitors of the type 1 interferon - major histocompatibility complex class I in skeletal muscle: primary screen against the NCATS Mechanism Interrogation Plate v5.0 (MIPE) Libary (AID 1347411). Also: nearly all actives have a fitted effect of over 65% in size. Put shortly:
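Immortalized human myoblasts (C25cl48) with HiBit knocked into endogenous HLA-B*08:01 were stimulated with 4 ng/ml IFN-beta and given compounds in 11-point 1:3 titration from 46 uM. After 24 h at 37 C, lytic HiBiT luminescence was read.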
Background: In qHTS, concentration-response curves come from the screen itself.

Assay [2] deals with Phospholipid hydroperoxide glutathione peroxidase GPX4 (Homo sapiens) (UniProt P36969). The assay is described as follows: Primary qHTS Assay for Inhibitors of Recombinant Selenoprotein Glutathione Peroxidase 4 (GPX4) (AID 1845192). Also: nearly all actives have a fitted effect of over 65% in size. Also: potency is read from the fitted curve at half-maximal effect. Conditions: outcome: dose series up to 50 µM unless noted. The essentials: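 GR-coupled readout: 100 nM GR, 1 mM GSH, 0.5 mM NADPH; NADPH fluorescence (ex 340/em 450 nm) read at t=0 and after 15 min RT. GPX4 200 nM, preincubated 30 min with compound; substrate 0.5 mM CHP.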
Sequence of Phospholipid hydroperoxide glutathione peroxidase GPX4 (Homo sapiens) (P36969 whole entry, looked up): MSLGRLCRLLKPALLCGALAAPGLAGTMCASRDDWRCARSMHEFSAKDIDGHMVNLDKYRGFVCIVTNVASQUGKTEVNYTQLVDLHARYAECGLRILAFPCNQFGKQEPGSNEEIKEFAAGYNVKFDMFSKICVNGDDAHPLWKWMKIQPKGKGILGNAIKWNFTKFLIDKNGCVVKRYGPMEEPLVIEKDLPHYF

The nature of assay [3]: Primary qHTS for inhibitors of nuclear receptor binding SET domain protein 2 (NSD2) in an isogenic RCH-ACV NSD2 p.E1099K mutant (9B) (AID 1645876). Also: nearly all actives have a fitted effect of over 70% in size. Also: potency is read from the fitted curve at half-maximal effect.
A short description of assay [4]: Primary qHTS for inhibitors of nuclear receptor binding SET domain protein 2 (NSD2) in an RCH-ACV wild type WT cells (2C) (AID 1645877). Also: nearly all actives have a fitted effect of over 70% in size. Also: potency is read from the fitted curve at half-maximal effect.
A short description of assay [5]: qHTS for differential inhibitors of proliferation of Plasmodium falciparum line 7G8 (AID 1815).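 Also: parasite growth measured after three days of incubation.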 Also: potency is read from the fitted curve at half-maximal effect.
Assay [6] in a line: qHTS for differential inhibitors of proliferation of Plasmodium falciparum line W2 (AID 1883).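 Also: parasites grown with compound for 72 h before lysis and staining.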 Also: potency is read from the fitted curve at half-maximal effect. Conditions: Potency: Plasmodium falciparum W2 proliferation inhibition.
Assay [7] can be described thus: qHTS Assay for Modulators of Human Peripheral Myelin Protein 22 (PMP22) Expression/Activity (AID 1967; active = well fitted curve in the direction sought with a large enough effect in the signal ratio; the % refers to the signal ratio). The essentials: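 Luminescence ratio of Pmp22 promoter-driven green luciferase to EF-alpha-driven red luciferase, in engineered mouse MSC80 Schwann cells, served as read-out. Compounds were incubated 24h; untreated cells defined 0% Activity; curves were classified by r2, magnitude and activity.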

Assay [8] concerns the target M-phase phosphoprotein 8 (Homo sapiens) (UniProt Q99549). The experiment in a line: qHTS Validation Assay for Inhibitors for MPP8 Chromodomain Interactions with Methylated Histone Tails (AID 488949).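 Also: 50 nM MPP8 with 50 nM peptide preformed then compounds added for 30 min; AlphaScreen signal from MPP8 chromodomain bound to biotinylated H3K9me3 peptide; top concentration of the series differs between compounds; nearly all actives have a fitted effect of over 55% in size.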 The essentials: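 50 nM MPP8 + 50 nM b-H3K9me3 peptide, PBS pH 7.4/0.01% Tween-20, 30 min RT; + cpd 30 min RT; + AlphaScreen donor/Ni-chelate acceptor beads 10 ug/mL final, 30 min dark; luminescence read.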

Sequence of M-phase phosphoprotein 8 (Homo sapiens) (Q99549 whole entry, looked up): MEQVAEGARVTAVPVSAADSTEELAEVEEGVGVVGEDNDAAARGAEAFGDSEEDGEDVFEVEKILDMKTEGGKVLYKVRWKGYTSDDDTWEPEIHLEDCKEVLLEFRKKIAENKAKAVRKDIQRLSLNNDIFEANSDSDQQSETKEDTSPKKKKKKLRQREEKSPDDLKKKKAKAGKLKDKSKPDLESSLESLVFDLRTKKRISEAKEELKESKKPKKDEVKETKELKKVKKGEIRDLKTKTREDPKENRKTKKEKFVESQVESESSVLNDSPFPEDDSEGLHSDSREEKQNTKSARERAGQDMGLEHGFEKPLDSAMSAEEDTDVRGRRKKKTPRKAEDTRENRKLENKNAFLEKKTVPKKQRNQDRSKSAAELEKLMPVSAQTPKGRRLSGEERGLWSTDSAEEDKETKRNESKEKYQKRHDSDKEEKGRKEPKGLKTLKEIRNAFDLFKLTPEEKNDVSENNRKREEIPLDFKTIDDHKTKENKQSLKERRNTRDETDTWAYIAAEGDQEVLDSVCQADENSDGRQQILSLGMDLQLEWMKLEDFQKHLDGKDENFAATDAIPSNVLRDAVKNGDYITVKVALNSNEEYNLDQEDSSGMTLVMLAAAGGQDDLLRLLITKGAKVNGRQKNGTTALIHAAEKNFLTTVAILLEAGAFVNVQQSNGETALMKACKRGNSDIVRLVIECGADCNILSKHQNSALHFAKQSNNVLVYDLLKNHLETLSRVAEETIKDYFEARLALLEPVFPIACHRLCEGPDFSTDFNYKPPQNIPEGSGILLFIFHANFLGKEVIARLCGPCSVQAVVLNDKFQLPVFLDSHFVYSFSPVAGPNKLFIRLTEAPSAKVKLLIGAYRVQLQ

Turning to `CC(C)OC(=O)[C@H](C)N[P@](=O)(OC[C@H]1O[C@@H](n2ccc(=O)[nH]c2=O)[C@](C)(F)[C@@H]1O)Oc1ccccc1`, the Potency result in assay [1] and in assay [2] was “inactive” throughout.
Regarding `C=CC(=O)Nc1cc(N2CCN(CC)CC2)ccc1Nc1cc(N(C)C(=O)Nc2c(Cl)c(OC)cc(OC)c2Cl)ncn1`, the Potency entry in assay [1] and in assay [2] was “inactive” in each case.
Regarding `CN(C)C(N)=NC(=N)N`, in assay [1], the result was inactive. Moreover, in assay [2], the outcome is “inactive [setting not given]”.
With `CN(C)Cc1ccc(S(=O)(=O)n2ccc(/C=C/C(=O)NO)c2)cc1`, the Potency in assay [3] and in assay [4] was 1860 nM (active) throughout. Also, the Potency entry in assay [2] is “inactive”.
Turning to `Cc1cc2cc(Oc3ccnc(Nc4cccc(CS(=O)(=O)NCCN(C)C)c4)n3)ccc2[nH]1`, the Potency in assay [3] was 8330 nM (active); in assay [4], 5900 nM (active). Also, the Potency result in assay [2] was “inactive”.
Turning to `Cc1cc(O)c(-c2ccc([C@@H](C)CN)cc2)c2c1[nH]c(=O)c1sccc12`, the Potency result in assay [3], in assay [4] and in assay [2] was “inactive” in each case.
With `C[C@@H]1C[C@H](N)C[C@H](c2ccncc2NC(=O)c2ccc(F)c(-c3c(F)cccc3F)n2)C1`, the Potency in assay [3] is 14800 nM (active); in assay [4] it was 11800 nM (active). The Potency entry in assay [2] was “inactive”.
On to `CC#CC(=O)N1CC[C@@H](n2c(=O)n(-c3ccc(Oc4ccccc4)cc3)c3c(N)ncnc32)C1`, for which the Potency in assay [3] is 6610 nM (active); in assay [4], 16600 nM (active). In assay [2], the Potency entry is “inactive”.
The matching figures for `C[C@@H](Oc1cc(C(=O)Nc2ccc(C(=O)N3CCN(C)CC3)cc2)nnc1N)c1c(Cl)ccc(F)c1Cl`: 2630 nM (active), 1480 nM (active) and “inactive”.
With `Nc1ncc(C(=O)NC2CN(C(=O)C3CC3)C2)c2ccc(-c3cccc(F)c3)nc12`, the Potency result in assay [1] and in assay [2] was “inactive” throughout.
`Cc1cc(Oc2ccc3nc(COc4ccc(CC5SC(=O)NC5=O)cc4)n(C)c3c2)cc(C)c1N` (stereo not given): the Potency entry in assay [1] was “inactive”.
Turning to `CO[C@H]1/C=C/O[C@@]2(C)Oc3c(C)c(O)c4c(O)c(c5c(c4c3C2=O)=NC2(CCN(CC(C)C)CC2)N=5)NC(=O)/C(C)=C/C=C/[C@H](C)[C@H](O)[C@@H](C)[C@@H](O)[C@@H](C)[C@H](OC(C)=O)[C@@H]1C`, in assay [1], the Potency entry is “inactive”.
With `O=C(CCc1ccc(O)cc1)c1c(O)cc(O)cc1O[C@@H]1O[C@H](CO)[C@@H](O)[C@H](O)[C@H]1O`, the Potency result in assay [3] and in assay [2] was “inactive” each time.
Consider `C/C=C(/C)C(=O)O[C@H]1C(C)=CC23C(=O)C(C=C(CO)[C@@H](O)[C@]12O)[C@H]1[C@@H](C[C@H]3C)C1(C)C` (stereo not given in full), for which the Potency entry in assay [1] and in assay [2] was “inactive” in each case.
For `CO[C@@H]1[C@@H](O)[C@H](O)[C@@H](n2c3c(Cl)cccc3c3c4c(c5c6cccc(Cl)c6[nH]c5c32)C(=O)NC4=O)O[C@H]1CO`, the Potency in assay [3] was 934 nM (active); in assay [4] it was 525 nM (active). Besides, in assay [2], the Potency result was “inactive”.
With `COc1cc(-c2cn(C)c(=O)c3cnccc23)cc(OC)c1CN(C)C`, the Potency entry in assay [1] and in assay [2] was “inactive” each time.
For `CC(C)(c1ccc(OCC(O)CO)cc1)c1ccc(OCC(O)CCl)cc1` (stereo not given), the Potency result in assay [1] and in assay [2] was “inactive” in each case.
On to `COC(=O)N(CC(=O)O)Cc1cccc(OCc2nc(-c3ccc(Cl)cc3)oc2C)c1`, for which the Potency entry in assay [1] is “inactive”.
For `CCN(CC)CCNC(=O)c1c(C)[nH]c(/C=C2/C(=O)Nc3ccc(-c4csc(-c5ccccc5)n4)cc32)c1C`, the values for the Potency in assay [3] and in assay [4] were 7420 nM (active) and 5900 nM (active), respectively. The Potency result in assay [2] is “inactive”.
Consider `CC[C@@H](Oc1cccc(CN(CCCOc2ccc(OC)cc2)c2nc3ccccc3o2)c1)C(=O)O`, for which, in assay [1], the Potency entry is “inactive”.
As for `C[C@H]1CN(C2COC2)CCN1c1ccc(Nc2cc(-c3ccnc(N4CCn5c(cc6c5CC(C)(C)C6)C4=O)c3CO)cn(C)c2=O)nc1`, the Potency result in assay [1] and in assay [2] was “inactive” each time.
`CC(C)n1c(/C=C/[C@H](O)C[C@H](O)CC(=O)O)c(-c2ccc(F)cc2)c2ccccc21`: the Potency entry in assay [1] and in assay [2] was “inactive” each time.
For `NC(=S)N/N=C/c1ncccc1N`, the Potency result in assay [1] is “inactive”.
Consider `CC(=O)c1cc2c(o1)C(=O)c1ccccc1C2=O`, for which the Potency in assay [3] was 1860 nM (active); in assay [4], 1320 nM (active).
Regarding `C[C@@H]1Cc2c([nH]c3ccccc23)[C@@H](c2c(F)cc(/C=C/C(=O)O)cc2F)N1CC(C)(C)F`, in assay [1], the Potency result was “inactive”.
As to `CN(C)C[C@@H]1CCn2cc(c3ccccc32)C2=C(C(=O)NC2=O)c2cn(c3ccccc23)CCO1`, the Potency in assay [3] was 7420 nM (active); in assay [4] it was 6610 nM (active). Moreover, the Potency entry in assay [2] is “inactive”.
Consider `CCC(=C/[C@H](C)C/C=C/C(C)=C/[C@@H](C)C(=O)[C@@H](C)[C@H](O)[C@@H](C)C/C(C)=C/C(=O)O)/C=C/[C@@H]1OC(=O)C=C[C@@H]1C`, for which the Potency is 4.2 nM (active) in assay [3] and 10100 nM (active) in assay [2].
For `COc1ccc(S(=O)(=O)NCc2ccc(C(=O)NCCc3ccc(Cl)cn3)cc2)cc1`, the Potency entry in assay [1] and in assay [2] was “inactive” in each case.
In the case of `CN1C(=O)N(c2cc(Cl)cc(Cl)c2)C(=O)[C@]12CN(Cc1cc(C(=O)O)cs1)C[C@H]2c1ccc(C#N)cc1`, in assay [1], the Potency entry is “inactive”.
Turning to `NS(=O)(=O)Oc1ccc2c3c(c(=O)oc2c1)CCCCC3`, in assay [1], the Potency result was “inactive”. Moreover, the Potency in assay [2] is 18000 nM (active).
The matching figures for `NS(=O)(=O)c1ccc(NC(=S)N2CCN(C/C=C/c3ccccc3)CC2)cc1`: “inactive” and “inactive”.
For `C=CCN(/C=C1\C(=O)O[C@@H](COC)[C@]2(C)C1=C(O)C(=O)C1=C2[C@@H](OC(C)=O)C[C@]2(C)C(=O)CC[C@H]12)CC=C`, the Potency was 10500 nM (active) in assay [3] and 8330 nM (active) in assay [4]. In assay [2], the Potency entry is “inactive”.
Take `Cc1nc2cccc(N)c2c(=O)n1C1CCC(=O)NC1=O` (stereo not given): the Potency entry in assay [1] and in assay [2] was “inactive” in each case.
For `CN1CCN(c2ccc(Nc3ncc4cc(C#N)c(=O)n(C5CCCC5)c4n3)cc2)CC1`, the results for the Potency in assay [3] and in assay [4] were 590 nM (active) and 525 nM (active), respectively. In addition, the Potency result in assay [2] is “inactive”.
For the compound `CN(C(=O)CNC(=O)/C=C/c1cccc(Cl)c1)C1CCS(=O)(=O)CC1`, the Potency result in assay [1] and in assay [2] was “inactive” throughout.
As for `N#CCC1(n2cc(-c3ncnc4[nH]ccc34)cn2)CN(C2CCN(C(=O)c3ccnc(C(F)(F)F)c3F)CC2)C1`, the results for the Potency in assay [4] and in assay [2] were 18600 nM (active) and 20200 nM (active), respectively.
`COc1cc(=C2C=c3ccccc3=N2)[nH]/c1=C/c1[nH]c(C)cc1C`: the Potency result in assay [3] and in assay [4] was “inactive” in each case.
In the case of `N#C/C(=C1/Nc2ccccc2S1)c1ccnc(OCc2ccc(CN3CCOCC3)cc2)n1`, the Potency entry in assay [1] was “inactive”.
Turning to `COc1cc(C(N)=O)ccc1NC(=O)[C@@H]1N[C@@H](CC(C)(C)C)[C@@]2(C(=O)Nc3cc(Cl)ccc32)[C@H]1c1cccc(Cl)c1F`, the Potency in assay [3] is 235 nM (active); in assay [4], 93.4 nM (active).
Consider `COC1CC(C(=O)c2ccc3c(N)ncc(-c4ccc(-c5cnn(C)c5)cc4)c3n2)C1` (stereo not given), for which the Potency is 1480 nM (active) in assay [3] and 41.7 nM (active) in assay [4]. In assay [2], the Potency result was “inactive”.
As for `CNC(=O)[C@H]1O[C@@H](n2cnc3c(NCc4cccc(I)c4)ncnc32)[C@H](O)[C@H]1O`, the Potency is 7940 nM (active) in assay [5] and 8910 nM (active) in assay [6].
As to `Nc1nc2c(c(=O)[nH]1)N1CN(c3ccc(C(=O)N[C@@H](CCC(=O)O)C(=O)O)cc3)CC1CN2` (stereo not given in full), the Potency is 833 nM (active) in assay [3] and 742 nM (active) in assay [4]. For the same compound, the Potency entry in assay [2] is “inactive”.
For the compound `NC(=O)c1cccc2c(NC(CN3CCC3)c3ccc(Cl)c(C(F)(F)F)c3)ncnc12` (stereo not given), the Potency in assay [3] was 1050 nM (active); in assay [4], 1320 nM (active).
Turning to `Cc1cn([C@H]2C[C@@H](N=[N+]=[N-])[C@@H](CO)O2)c(=O)[nH]c1=O`, the Potency entry in assay [5] and in assay [6] was “inactive” throughout.
Turning to `CN1C2CCC1CC(NC(=O)c1nn(C)c3ccccc13)C2` (stereo not given), the outcome in assay [7] was inactive. Moreover, in assay [8], the Potency entry is “inactive”.
